About 7,900 targets were measured; listed, in parts, are those with a hit and a random draw of the rest. About 0.6% of all pairs of compound and target were hits. A number with no mark means an inactive call.
What was measured:
Test in all cases: log2 fold change, soluble protein after heating vs DMSO (PISA); higher = thermal stabilisation; K562 cells, 10 uM, 30 min; active = over 0.2 and 3.5 SD of the protein, either way, in both replicates (recomputed)
[1] = compound: CN1CCN(CCOc2cc(OC3CCOCC3)c3c(Nc4c(Cl)ccc5c4OCO5)ncnc3c2)CC1 [saracatinib]
In short: (§1)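 Quantification of soluble protein used TMTpro 16plex LC-MS/MS, with channel sums equalised. Samples were the supernatant after 21,000xg for 90 min of pooled aliquots from K562 cells (2×10^6 cells/mL) treated with 10 μM compound for 30 min, heated for 3 min over 48°C-58°C, and extracted in PBS with 0.5% NP-40 at 4°C. Values, from duplicates, describe thermal stability against control samples on a log2 fold-change scale.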

[2] = compound: CN1CCN(c2nc(C3=C(c4c[nH]c5ccccc45)C(=O)NC3=O)c3ccccc3n2)CC1 [sotrastaurin]
In short: as §1

[3] = compound: CN1CC[C@H](c2c(O)cc(O)c3c(=O)cc(-c4ccccc4Cl)oc23)[C@H](O)C1 [alvocidib]
In short: as §1

[4] = compound: CN1CCc2c(c3ccccc3n2Cc2ccc(C(=O)NO)cc2)C1 [Tubastatin A]
In short: as §1

[5] = compound: CNC(=O)C1=CC=CC=C1NC2=NC(=NC=C2Cl)NC3=C(C=C(C=C3)N4CCOCC4)OC
In short: as §1

[6] = compound: CNC(=O)c1ccc(Nc2ncc(C(F)(F)F)c(NCc3nccnc3N(C)S(C)(=O)=O)n2)cc1 [defactinib]
In short: as §1

[7] = compound: CNCc1ccc(-c2[nH]c3cc(F)cc4c3c2CCNC4=O)cc1 [rucaparib]
In short: as §1

[8] = compound: CNc1nc(-c2ccc3c(N)n[nH]c3c2)cc(N2C[C@@H](C(=O)NC3CCCCC3)CC[C@H]2C)n1
In short: as §1

[9] = compound: COC(=O)N[C@@H](C)CNc1nccc(-c2cn(C(C)C)nc2-c2cc(Cl)cc(NS(C)(=O)=O)c2F)n1 [encorafenib]
In short: as §1

[10] = compound: COC(=O)[C@H](CCSC)NC(=O)C1=C(C=C(C=C1)NC[C@H](CS)N)C2=CC=CC=C2
In short: as §1

[11] = compound: COC1=CC=C(C=C1)CN2C=CC3=C2C=C(C=C3)C(=O)NO
In short: as §1

[12] = compound: CON(C)C(=O)N1N=C(c2cc(F)ccc2F)S[C@@]1(CCCN)c1ccccc1 [filanesib]
In short: as §1

[13] = compound: CO[C@H]1C[C@@H]2CC[C@@H](C)[C@@](O)(O2)C(=O)C(=O)N2CCCC[C@H]2C(=O)O[C@H]([C@H](C)C[C@@H]2CC[C@H](n3cnnn3)[C@H](OC)C2)CC(=O)[C@H](C)/C=C(\C)[C@@H](O)[C@@H](OC)C(=O)[C@H](C)C[C@H](C)/C=C/C=C/C=C/1C [zotarolimus]
In short: as §1

[14] = compound: COc1cc(C(=O)O)ccc1NC(=O)[C@@H]1N[C@@H](CC(C)(C)C)[C@](C#N)(c2ccc(Cl)cc2F)[C@H]1c1cccc(Cl)c1F [idasanutlin]
In short: as §1

[15] = compound: COc1cc(Nc2ncc3c(n2)-c2ccc(Cl)cc2C(c2c(F)cccc2OC)=NC3)ccc1C(=O)O [alisertib]
In short: as §1

[16] = compound: COc1cc2nc(-c3cc(F)ccc3O)nc(N[C@@H]3CNC[C@H]3C(C)(C)O)c2cc1OC
In short: as §1

[17] = compound: COc1cc2ncnc(Nc3ccc(F)c(Cl)c3)c2cc1OCCCN1CCOCC1 [gefitinib]
In short: as §1

[18] = compound: COc1cccc2cc(-c3nc([C@H]4CC[C@H](C(=O)O)CC4)n4ncnc(N)c34)[nH]c12
In short: as §1

[19] = compound: CS(=O)(=O)CCNCc1ccc(-c2ccc3ncnc(Nc4ccc(OCc5cccc(F)c5)c(Cl)c4)c3c2)o1 [lapatinib]
In short: as §1

[20] = compound: CS(=O)(=O)N1CCN(Cc2cc3nc(-c4cccc5[nH]ncc45)nc(N4CCOCC4)c3s2)CC1 [pictilisib]
In short: as §1

Chain of UniProt Q92844 (Q92844 whole entry, looked up): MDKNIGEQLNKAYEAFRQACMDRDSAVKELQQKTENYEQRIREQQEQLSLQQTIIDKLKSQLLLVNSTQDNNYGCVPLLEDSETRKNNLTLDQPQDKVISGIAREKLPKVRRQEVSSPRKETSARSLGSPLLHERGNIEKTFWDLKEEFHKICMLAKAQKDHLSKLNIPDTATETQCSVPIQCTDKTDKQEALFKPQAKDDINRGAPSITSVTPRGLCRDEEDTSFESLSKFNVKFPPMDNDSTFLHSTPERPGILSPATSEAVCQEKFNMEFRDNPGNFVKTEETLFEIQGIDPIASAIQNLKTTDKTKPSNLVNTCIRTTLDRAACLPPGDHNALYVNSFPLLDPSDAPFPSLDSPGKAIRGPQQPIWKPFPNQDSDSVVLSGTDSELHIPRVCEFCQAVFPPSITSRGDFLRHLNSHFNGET
Chain of UniProt Q13247 (Q13247 whole entry, looked up): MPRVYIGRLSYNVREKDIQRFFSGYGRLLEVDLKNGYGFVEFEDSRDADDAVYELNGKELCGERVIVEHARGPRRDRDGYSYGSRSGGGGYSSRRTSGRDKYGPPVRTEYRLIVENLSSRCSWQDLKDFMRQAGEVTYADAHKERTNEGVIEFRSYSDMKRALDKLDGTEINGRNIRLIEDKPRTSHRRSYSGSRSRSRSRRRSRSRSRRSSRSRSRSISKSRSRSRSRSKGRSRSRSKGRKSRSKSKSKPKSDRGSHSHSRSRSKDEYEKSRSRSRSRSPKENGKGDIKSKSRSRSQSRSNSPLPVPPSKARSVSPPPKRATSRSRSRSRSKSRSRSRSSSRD
Chain of UniProt P40763 (P40763 whole entry, looked up): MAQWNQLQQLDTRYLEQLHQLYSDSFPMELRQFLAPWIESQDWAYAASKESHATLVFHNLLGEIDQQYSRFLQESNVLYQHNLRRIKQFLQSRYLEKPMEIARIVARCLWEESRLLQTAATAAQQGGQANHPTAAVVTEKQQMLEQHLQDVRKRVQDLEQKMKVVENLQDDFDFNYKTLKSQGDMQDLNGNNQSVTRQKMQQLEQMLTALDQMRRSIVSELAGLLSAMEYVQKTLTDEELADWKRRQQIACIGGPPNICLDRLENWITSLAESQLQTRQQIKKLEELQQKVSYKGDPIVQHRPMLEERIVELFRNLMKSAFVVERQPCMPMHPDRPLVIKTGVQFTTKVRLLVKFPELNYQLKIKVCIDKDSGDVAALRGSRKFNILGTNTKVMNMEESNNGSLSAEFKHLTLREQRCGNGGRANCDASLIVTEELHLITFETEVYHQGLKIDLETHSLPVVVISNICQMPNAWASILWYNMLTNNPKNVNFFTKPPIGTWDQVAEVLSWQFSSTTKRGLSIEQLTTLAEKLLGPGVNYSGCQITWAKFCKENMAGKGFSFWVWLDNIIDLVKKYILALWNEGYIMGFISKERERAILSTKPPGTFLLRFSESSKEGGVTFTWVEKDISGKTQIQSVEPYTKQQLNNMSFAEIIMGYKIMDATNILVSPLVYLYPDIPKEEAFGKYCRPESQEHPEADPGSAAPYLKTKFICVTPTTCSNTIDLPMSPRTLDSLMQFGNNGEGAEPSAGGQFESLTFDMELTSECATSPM
Chain of UniProt P31641 (P31641 whole entry, looked up): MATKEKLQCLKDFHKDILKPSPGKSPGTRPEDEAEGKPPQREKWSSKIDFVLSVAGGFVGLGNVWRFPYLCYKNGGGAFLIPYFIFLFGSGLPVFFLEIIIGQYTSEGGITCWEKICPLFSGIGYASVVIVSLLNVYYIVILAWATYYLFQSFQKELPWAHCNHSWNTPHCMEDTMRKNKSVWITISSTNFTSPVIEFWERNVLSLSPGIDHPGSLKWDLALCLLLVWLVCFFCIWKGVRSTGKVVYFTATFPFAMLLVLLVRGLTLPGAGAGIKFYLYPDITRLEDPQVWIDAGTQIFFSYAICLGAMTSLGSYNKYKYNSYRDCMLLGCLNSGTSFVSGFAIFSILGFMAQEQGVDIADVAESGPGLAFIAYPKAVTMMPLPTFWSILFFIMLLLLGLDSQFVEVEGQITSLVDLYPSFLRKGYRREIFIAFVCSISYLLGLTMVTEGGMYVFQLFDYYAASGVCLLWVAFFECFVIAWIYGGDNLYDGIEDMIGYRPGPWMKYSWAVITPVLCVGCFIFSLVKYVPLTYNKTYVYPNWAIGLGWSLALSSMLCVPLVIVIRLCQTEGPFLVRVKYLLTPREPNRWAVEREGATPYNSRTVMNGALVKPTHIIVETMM
Chain of UniProt Q8N5G0 (Q8N5G0 whole entry, looked up): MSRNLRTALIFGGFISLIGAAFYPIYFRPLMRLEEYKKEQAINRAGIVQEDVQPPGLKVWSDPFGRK
Chain of UniProt Q96DW6 (Q96DW6 whole entry, looked up): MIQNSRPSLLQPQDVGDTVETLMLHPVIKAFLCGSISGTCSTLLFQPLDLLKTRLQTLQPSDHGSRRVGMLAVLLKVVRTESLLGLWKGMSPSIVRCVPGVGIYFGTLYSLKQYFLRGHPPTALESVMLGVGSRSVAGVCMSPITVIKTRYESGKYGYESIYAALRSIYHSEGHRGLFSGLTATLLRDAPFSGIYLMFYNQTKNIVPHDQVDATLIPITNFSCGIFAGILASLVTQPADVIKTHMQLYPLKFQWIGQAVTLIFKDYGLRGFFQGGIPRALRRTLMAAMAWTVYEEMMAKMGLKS
Chain of UniProt Q16385 (Q16385 whole entry, looked up): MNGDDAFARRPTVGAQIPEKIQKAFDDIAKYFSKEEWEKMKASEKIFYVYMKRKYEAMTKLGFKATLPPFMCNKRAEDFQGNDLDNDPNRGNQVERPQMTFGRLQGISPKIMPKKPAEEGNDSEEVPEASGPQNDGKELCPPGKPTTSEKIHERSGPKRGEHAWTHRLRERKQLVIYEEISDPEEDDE
Chain of UniProt Q6XR72 (Q6XR72 whole entry, looked up): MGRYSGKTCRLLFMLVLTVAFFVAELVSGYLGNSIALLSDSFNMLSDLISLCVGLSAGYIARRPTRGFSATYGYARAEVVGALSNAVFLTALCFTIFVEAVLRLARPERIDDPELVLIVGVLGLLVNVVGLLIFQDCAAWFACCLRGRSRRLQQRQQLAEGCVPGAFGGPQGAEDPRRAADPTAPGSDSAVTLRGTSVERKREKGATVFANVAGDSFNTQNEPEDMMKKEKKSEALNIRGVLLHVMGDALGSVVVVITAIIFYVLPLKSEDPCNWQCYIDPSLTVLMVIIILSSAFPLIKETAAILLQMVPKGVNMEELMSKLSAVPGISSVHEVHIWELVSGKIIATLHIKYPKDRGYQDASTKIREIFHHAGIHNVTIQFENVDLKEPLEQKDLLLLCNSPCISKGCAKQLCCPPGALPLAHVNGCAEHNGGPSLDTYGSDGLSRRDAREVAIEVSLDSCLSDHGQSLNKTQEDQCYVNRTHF

Target	log2 fold change [1]	log2 fold change [2]	log2 fold change [3]	log2 fold change [4]	log2 fold change [5]	log2 fold change [6]	log2 fold change [7]	log2 fold change [8]	log2 fold change [9]	log2 fold change [10]	log2 fold change [11]	log2 fold change [12]	log2 fold change [13]	log2 fold change [14]	log2 fold change [15]	log2 fold change [16]	log2 fold change [17]	log2 fold change [18]	log2 fold change [19]	log2 fold change [20]
SLC6A6 (UniProt P31641)	-0.011	0.041	-0.031	-0.143	-0.029	-0.051	0.065	-0.061	-0.051	-0.009	-0.1	-0.013	-0.017	-0.066	-0.031	-0.066	-0.044	0.041	-0.012	0.072
SLC30A10 (UniProt Q6XR72)	-0.075	0.031	-0.031	0.008	-0.025	0.012	-0.073	-0.036	0.001	-0.011	0.06	0.032	-0.02	0.005	-0.12	0.003	0.095	0.032	0.001	0.095
SMIM20 isoform 2 (UniProt Q8N5G0)	0	0.056	-0.024	-0.013	0.018	-0.138	-0.088	-0.094	-0.055	-0.143	–	0.093	-0.037	0.095	-0.056	0.024	0.057	0.091	-0.044	-0.044
STAT3 (UniProt P40763)	0.025	-0.144	-0.112	0.05	0.029	-0.124	-0.062	-0.017	0.077	-0.012	0.063	-0.031	0.086	-0.003	0.013	0.023	0	-0.039	0.004	0.051
SLC25A38 (UniProt Q96DW6)	0.076	-0.027	-0.117	-0.035	-0.015	0.046	-0.002	0.026	0.016	-0.057	-0.013	-0.01	-0.029	-0.069	-0.049	0.039	0.013	0.447 (active)	-0.02	0.04
SRSF6 (UniProt Q13247)	0.032	0.031	0.054	0.092	-0.331	0.032	0.227	-0.113	0.096	0.018	-0.209	0.218	-0.118	0.375	-0.105	-0.134	0.033	-0.032	0.163	-0.473
SSX2 (UniProt Q16385)	0.017	-0.028	0.024	0.062	0.066	-0.114	0.025	-0.078	0.021	-0.012	0.083	0.009	-0.014	-0.021	0.035	0.025	0.032	0.004	-0.011	0.064
TANK (UniProt Q92844)	0.118	0.033	0.081	0.03	0.236	0.045	-0.016	0.052	0.064	-0.03	0.017	0.03	-0.024	0.02	-0.028	0.097	-0.032	0.048	-0.015	0.027

From the supplement of paper PMC10849652
